These results are taken from PubChem BioAssay (NCI).

Common to all, as to assay: NCI-60 one-dose screen, 48 h (100 = growth as untreated, 0 = no growth, -100 = all killed)
The test system of experiment [1] is NCI-H23 lung. The settings on record: 10 µM unless noted.
Experiment [2] relates to NCI-H226 lung. The settings on record: 10 µM unless noted.
Experiment [3] has as its system NCI-H322M lung. As to conditions: 10 µM unless noted.
Experiment [4] concerns NCI-H460 lung. The settings on record: 10 µM unless noted.
The test system of experiment [5] is HOP-92 NSCLC. The settings on record: 10 µM.
In experiment [6] the test system is NCI-H522 lung. The settings on record: 10 µM.
The subject of experiment [7] is A549/ATCC NSCLC. The settings on record: 10 µM unless noted.
Experiment [8] deals with 786-0 renal. As to conditions: 10 µM unless noted.
Experiment [9] concerns COLO 205 colon. As to conditions: 10 µM unless noted.
The subject of experiment [10] is DU-145 prostate. The settings on record: 10 µM unless noted.
The test system of experiment [11] is K-562 leukemia. As to conditions: 10 µM unless noted.
The subject of experiment [12] is MALME-3M melanoma. As to conditions: 10 µM unless noted.
Experiment [13] deals with MDA-MB-231 breast. As to conditions: 10 µM unless noted.
Experiment [14] relates to RXF 393 renal. As to conditions: 10 µM unless noted.
The subject of experiment [15] is SF-268 CNS. As to conditions: 10 µM unless noted.
The test system of experiment [16] is SF-295 CNS. As to conditions: 10 µM unless noted.
Experiment [17] deals with SF-539 CNS. As to conditions: 10 µM unless noted.
Experiment [18] concerns UACC-257 melanoma. As to conditions: 10 µM unless noted.
Experiment [19] deals with M14 melanoma. The settings on record: 10 µM unless noted.

About 83,000 compounds went through this panel and 20% of them were active in at least one assay; those are over-represented in the sample as a whole.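 Cell lines were cultured in 96-well plates, exposed to a single compound concentration, and assessed for percent growth 48 hours later.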 Values without a mark were called inactive. Activity calls are given as the source filed them. Rule for the calls: active = growth percent below 10; inactive = the rest.

Regarding `CCCCCCCCCC[N+](C)(C)C`, the growth in [1] is 28.8%; in [2] it was 45%; in experiment [3], 75.6%; in [4], 13%; in experiment [5], -24.5% (active); in [6] it was 18.1%. Further, the growth in experiment [7] is 34.3%; in experiment [8], 8.96% (active); in experiment [9], -49.9% (active); in experiment [10], 34%; in experiment [11], 22.3%; in experiment [12] it was 24.8%. The growth was 14.3% in experiment [13]; -42.3% (active) in experiment [14]; 13.2% in [15]; 36.1% in experiment [16]; 1.4% (active) in [17]; 66.3% in experiment [18]. Further, the growth in [19] was 6.8% (active).
For the compound `CCCCCCCCc1ccc(CCC(N)(CO)CO)cc1`, the growth in experiment [1] was 68.9%; in [2], 94.3%; in experiment [3], 3.56% (active); in experiment [4], 0.54% (active); in [5] it was -5.83% (active); in experiment [6] it was -51.7% (active). Also, the growth in experiment [7] was 0.665% (active); in experiment [8], -44.2% (active); in experiment [9] it was -87.5% (active); in [10] it was 3.12% (active); in [11], -25.2% (active); in experiment [12], 26.2%. Also, the growth in experiment [13] was -24.1% (active); in [15] it was 20.3%; in experiment [16], 67.9%; in experiment [17] it was 17.3%; in [18] it was 53.7%; in [19], 50%.
For `c1ccc2[nH]c(-c3ccc(OCCCCCOc4ccc(-c5nc6ccccc6[nH]5)cc4)cc3)nc2c1`, the growth is 40.9% in [1]; 103% in [2]; 72.7% in experiment [3]; -19.8% (active) in experiment [4]; -75% (active) in [5]; 30.9% in experiment [6]. Further, the growth in experiment [7] was 12.7%; in experiment [8] it was 14.7%; in experiment [9], 121%; in [10], 21.4%; in [11], -13.8% (active); in [12] it was -30.8% (active). Further, the growth in [13] is 40.5%; in [14], -74.2% (active); in [15], -37.7% (active); in [16], 53%; in experiment [17] it was -12.8% (active); in experiment [18], 71.4%. Besides, in experiment [19], the growth is -38.6% (active).
Regarding `CCCCCCCCCCCCc1ccc([N+](CC)(CC)CC)cc1`, the growth is 17.6% in [1]; 59.3% in [2]; 88.5% in experiment [3]; 44% in experiment [4]; 40.9% in [5]; 33.8% in experiment [6]. For the same compound, the growth was 61.1% in experiment [7]; 65.6% in experiment [8]; 20.3% in [9]; 58.8% in [10]; 16.3% in experiment [11]; -11.1% (active) in experiment [12]. The growth was 41.7% in experiment [13]; 45.8% in [14]; 47.8% in [15]; 48.9% in experiment [16]; 58.7% in experiment [17]; 13.6% in [18]. Besides, the growth in [19] is 32.5%.
`CC(=O)Nc1nc(C)c(C(=O)N/N=C/N2CCOCC2)s1`: the growth in experiment [1] is 106%; in experiment [2], 99.8%; in experiment [3], 115%; in experiment [4], 113%; in experiment [5] it was 48.4%; in [6] it was 25.3%. Also, the growth was 111% in experiment [7]; 77.1% in experiment [8]; 127% in experiment [9]; 109% in experiment [10]; 174% in [11]; 114% in experiment [12]. Further, the growth in experiment [13] was 109%; in experiment [14] it was 119%; in [15], 103%; in [16] it was 110%; in experiment [17], 105%; in [18], 118%. Besides, in experiment [19], the growth is 113%.
Turning to `COC(=O)c1ccc2[nH]c(O)c(C(=Nc3ccc(N(C)C(=O)CN4CCN(C)CC4)cc3)c3ccc(N)cc3)c2c1`, the growth in experiment [1] is 70%; in experiment [2], 56.5%; in [3], 77.4%; in experiment [4], 105%; in experiment [5], 78.3%; in experiment [6], 75.5%. Further, the growth was 111% in experiment [7]; 63.9% in experiment [8]; 41.4% in experiment [9]; 96.8% in experiment [10]; 14% in experiment [11]; 83.5% in experiment [12]. Further, the growth in [13] is 87.6%; in experiment [14], 56.7%; in experiment [15] it was 62.4%; in experiment [16], 99.1%; in experiment [17], 50.8%; in experiment [18], 125%. The growth in experiment [19] was 88%.
Turning to `CC(=O)/C(=C/c1ccc(-c2ccccc2)cc1)C(=O)c1ccccc1`, the growth in experiment [1] was 91.6%; in experiment [2], 83.1%; in experiment [3], 100%; in [4], 99.8%; in experiment [5], 89.9%; in experiment [6], 61.7%. Moreover, the growth in experiment [7] was 76.4%; in [8], 92%; in [9], 93.6%; in experiment [10], 87.1%; in experiment [11], 64.2%; in [12], 89.3%. For the same compound, the growth in experiment [13] was 92.5%; in [14] it was 90.6%; in [15], 85.9%; in experiment [16] it was 92.3%; in [17], 85.1%; in experiment [18], 80.2%. Also, the growth in experiment [19] was 79.8%.
As for `c1ccc(Nc2ccccn2)cc1`, the growth was 103% in [1]; 130% in experiment [2]; 106% in experiment [3]; 115% in experiment [4]; 97.9% in experiment [5]; 91.7% in [6]. The growth in experiment [7] is 98.9%; in [8], 95.1%; in experiment [9], 99.8%; in [10], 111%; in [11] it was 89.5%; in experiment [12], 103%. Further, the growth in [13] is 96.6%; in [14] it was 113%; in [15], 115%; in experiment [16], 102%; in experiment [17], 99.5%; in experiment [18], 104%. Also, the growth in experiment [19] was 107%.
